# SUMO HTRF inh = inhibitors of in vitro SUMOylation cascade, primary screen, biochemical, HTRF, uHTS; SUMO-conjugating enzyme UBC9 (Homo sapiens), P63279; HTRF SUMOylation assay, SAE1/SAE2 + UBC9; inhibition, % at 35 µM; 0.36% of 290,000 active; AID 2006, 2009; in the data active = inhibition above about 50%, passing the limit was not always enough
# Target sequence (P63279 whole entry, looked up): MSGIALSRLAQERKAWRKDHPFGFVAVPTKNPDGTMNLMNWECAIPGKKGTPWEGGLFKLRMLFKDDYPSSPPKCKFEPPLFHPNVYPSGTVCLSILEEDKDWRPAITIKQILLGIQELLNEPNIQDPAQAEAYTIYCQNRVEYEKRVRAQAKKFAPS
# S1P4 agonist = S1P4 receptor agonists, primary screen, cell-based; Sphingosine 1-phosphate receptor 4 (Homo sapiens), O95977; AID 1509, 2009; 0.35% of 220,000 active; S1P4-expressing cell line, agonist reporter assay; activation, % at 4.98 µM; in the data active = activation above about 11%
# Target sequence (O95977 whole entry, looked up): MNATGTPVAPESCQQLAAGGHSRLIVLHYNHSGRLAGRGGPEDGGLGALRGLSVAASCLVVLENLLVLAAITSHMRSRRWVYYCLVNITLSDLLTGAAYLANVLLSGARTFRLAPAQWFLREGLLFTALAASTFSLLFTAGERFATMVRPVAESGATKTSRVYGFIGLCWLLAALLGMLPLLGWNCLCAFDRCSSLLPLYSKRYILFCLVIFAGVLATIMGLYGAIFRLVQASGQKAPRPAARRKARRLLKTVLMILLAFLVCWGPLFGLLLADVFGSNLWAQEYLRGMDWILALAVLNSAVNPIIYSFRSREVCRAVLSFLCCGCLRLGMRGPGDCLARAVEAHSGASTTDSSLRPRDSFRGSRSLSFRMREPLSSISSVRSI
# S1P4 antag = S1P4 receptor antagonists, primary screen, cell-based; 0.26% of 220,000 active; S1P4-expressing cells, antagonist mode, reporter read-out; AID 1510, 2009; inhibition, % at 4.98 µM; Sphingosine 1-phosphate receptor 4 (Homo sapiens), O95977; in the data active = inhibition above about 29%
# DTT redox prof = compounds producing H2O2 with reducing agent – biochemical, NIH compound library profiling, artefact control for MLSCN library redox annotation, primary screen | DTT-dependent redox cycling H2O2, phenol red/HRP absorbance; 100% = 100 µM peroxide control, 0% = buffer | activation, % at 10 µM | 0.03% of 200,000 active | AID 878, 2007;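 active = activation of at least 50% relative to the plate's high and low controls in the primary single-dose screen; inactive = activation below 50%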;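 note: compound incubated with DTT at 0.8 mM final as the reducing agent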
# p97 inhibitor = inhibitors of human p97 ATPase, primary screen, biochemical. Transitional endoplasmic reticulum ATPase (Homo sapiens), P55072. recombinant p97 ATPase, Kinase-Glo ATP luminescence, 3 h. inhibition, % at 8 µM. 0.42% of 220,000 active; in the data active = inhibition above about 15%
# S1P3 antag = S1P3 receptor antagonists, primary screen, cell-based; Sphingosine 1-phosphate receptor 3 (Homo sapiens), Q99500; CHO S1P3 NFAT-BLA reporter, FRET fluorescence, antagonist mode; inhibition, % at 4.98 µM; 0.27% of 170,000 active;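 active = inhibition above the plate cutoff, the mean inhibition of test wells on that plate plus 3 SD, cut at about 28% in these data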;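 note: cells challenged with S1P at its EC80 of 0.8 µM; blue over green emission ratio from cleaved BLA substrate after 4 h stimulation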
# A number is an active result; n = inactive; x = no result given. Only some compounds are listed: those with a hit (about 1.1% of all), similar ones and a draw of the others.
SMILES,SUMO HTRF inh,S1P4 agonist,S1P4 antag,DTT redox prof,p97 inhibitor,S1P3 antag
O=C(Nc1ccc(N2CCCC2)c(Cl)c1)c1ccc([N+](=O)[O-])o1,n,n,90,n,n,n
Cc1cc(C(=O)O)ccc1-c1ccc(/C=C2\SC(=O)N(CC(=O)Nc3ccc4c(c3)OCO4)C2=O)o1,81.6,x,x,x,x,x
COc1ccc(NC(=O)COC(=O)CCCc2c[nH]c3ccccc23)cc1OC,n,n,n,n,n,x
CS(=O)(=O)N(CC(=O)NCc1ccncc1)Cc1ccc(Cl)cc1,n,n,n,n,n,n
O=C(N/N=C\c1ccccc1)c1ccccc1-n1cccc1,n,n,n,n,n,n
COc1ccc(Br)cc1/C=C/C(=O)Nc1c(C)cccc1C,n,n,95.5,n,n,x
COc1ccccc1NC(=O)c1cc2ccc(O)cc2o/c1=N\O,n,n,n,n,n,n
COC(=O)c1ccc(C(C(=O)NCc2ccccc2)N(Cc2ccco2)C(=O)c2cnccn2)cc1 (configuration not stated),n,19,n,n,n,n
CCCNC(=O)c1ccc2c(=O)c(O)c(-c3ccsc3)[nH]c2c1,52.9,x,x,x,x,x
COc1ccccc1NC(=O)c1ccccc1NC(=O)c1cccs1,n,x,x,x,x,x
S=C(Nc1cccc(Cl)c1)Nc1cccc2cnccc12,98,n,n,n,27,n
COc1ccc2cc(C(c3nnnn3C3CCCC3)N3CCOCC3)c3nnnn3c2c1 (configuration not stated),n,n,n,n,n,n
COc1ccc(NC(=O)C/C(C)=N/NC(=O)c2ccccn2)c(OC)c1,n,x,x,x,x,x
O=C(/C=C/Nc1ccc(Oc2ccccc2)cc1)c1ccco1,n,n,n,n,n,n
CC(/C=C1\SC(=S)N(NS(=O)(=O)c2ccc(C)cc2)C1=O)=C\c1ccccc1,58.9,n,n,x,n,n
Cc1cccc(C)c1NC(=O)CS(=O)CC(=O)NCC1OCCc2ccccc21 (configuration not stated),n,n,n,n,n,n
O=C1OC(c2ccc(F)cc2)=C/C1=C\c1ccc([N+](=O)[O-])o1,51.5,n,n,n,n,n
O=C(CCCCC(=O)NNC(=O)COc1ccccc1)NNC(=O)COc1ccccc1,n,x,x,x,x,x
CC(=O)Nc1ccc(NC(=O)Cn2c(-c3ccc(F)cc3)cnc2SCC(=O)Nc2c(C)cccc2C)cc1,51,n,n,n,n,x
CCOCCCn1c(=NC(C)=O)c(C(=O)OCC)cc2c(=O)n3ccccc3nc21,n,n,n,n,n,n
CCOc1ccc(C(=O)NCC(C)C)cc1,n,n,n,n,n,x
CCOc1c(O)ccc(/C=C2\SC(=S)NC2=O)c1[N+](=O)[O-],50.5,n,n,n,n,n
C/C(=N/NC(=O)c1ccncc1)c1cc2ccc(O)cc2oc1=O,n,48,n,n,n,n
CCC1CCC(C(=O)NC(C(=O)NCCN2CCOCC2)C(C)C)CC1 (configuration not stated),n,x,x,x,x,x
CC(OC(=O)Cn1[nH]c(=O)c2ccccc2c1=O)C(=O)c1ccccc1 (configuration not stated),n,x,x,x,x,x
SMILES,SUMO HTRF inh,S1P4 agonist,S1P4 antag,DTT redox prof,p97 inhibitor,S1P3 antag
COc1cc(/C=N/Nc2ccc(Cl)c(C(=O)O)c2)ccc1OC(=O)c1cccs1,n,11.6,n,n,n,n
CC(Oc1ccccc1)C(=O)OCC(=O)NC(=O)NCc1ccco1 (configuration not stated),n,n,n,n,n,x
CCC(=O)N1c2ccccc2-c2nnc(SC)nc2OC1c1ccc(N(C)C)cc1 (configuration not stated),n,220.4,n,n,n,n
Cc1cc(C2(c3ccc(O)c(C)c3)C(=O)Nc3ccccc32)ccc1O,n,n,n,n,n,x
COc1ccc(CCNC2CC(=O)N(CCc3ccc(OC)c(OC)c3)C2=O)cc1OC (configuration not stated),n,n,n,n,n,n
Cc1c(N)cccc1-c1nc2ccccc2[nH]1,n,n,n,n,n,x
NC(=O)CSc1nnc(-c2ccc(S(=O)(=O)N3CCCCC3)cc2)n1-c1ccccc1,n,n,n,n,n,x
CC1(C)CC(c2nc(-c3ccc(Cl)cc3)cs2)CCS1 (configuration not stated),n,n,n,n,18.3,x
Oc1ccc(O)c(Cc2nc3ccccc3s2)c1,n,n,n,n,14.7,n
CCN(c1ccc(NC(=O)c2ccc(Cl)nc2)cc1)C(C)C,n,n,n,n,n,n
Fc1ccccc1NC(=S)Nc1cccc2cnccc12,98,n,n,n,n,n
O=C(N/N=C/c1ccc(O)cc1)c1cccc(N/N=C/c2ccc(O)cc2)c1,n,n,n,x,17.4,n
Cc1cc(NC(=O)COC(=O)C(Nc2ccc(C(F)(F)F)cc2Cl)C(C)C)no1 (configuration not stated),n,n,n,n,n,n
O=C(N/N=C/c1ccccc1)c1ccc(CN2C(=O)c3cccc4cccc2c34)cc1,50.1,n,n,n,n,n
CC(=O)c1ccc(NC(=S)Nc2cccc3cnccc23)cc1,98,n,n,x,17,n
CC(=O)N1c2ccc(S(=O)(=O)N3CCC(C(=O)NC(C)c4ccccc4)CC3)cc2CC1C (configuration not stated),n,x,x,x,x,x
COc1ccc(C2SCC(C(=O)NCc3ccc(F)cc3)N2C(C)=O)cc1 (configuration not stated),n,n,n,n,n,x
CCn1cc(/C=C(\NC(=O)c2ccccc2Cl)C(=O)NCCN2CCOCC2)c2ccccc21,n,x,x,x,x,x
Cc1ccc(S(=O)(=O)N/N=C\c2ccc3c(c2)OCO3)cc1,n,n,n,n,16,x
O=c1[nH]cnc2c1ncn2[C@@H]1O[C@H](CO)[C@@H](O)[C@H]1O,n,23.9,n,n,n,n
O=C(NC(=S)N1CCN(c2ccccc2)CC1)c1ccccc1,n,x,x,x,x,x
CC1=Nc2ccc(C)cc2/C1=C/c1c(N)n2c(S(=O)(=O)C(C)C)nsc2nc1=O,n,n,n,n,n,n
CS(=O)(=O)N1CCN(c2ccccc2NC(=O)c2cc3ccccc3o2)CC1,n,x,x,x,x,x
Cc1ccccc1NC(=S)Nc1cccc2cnccc12,97,n,n,n,n,n
Cc1ccc2[nH]c(-c3ccccc3)cc(=O)c2c1,n,n,n,n,n,60.5
O=C(NNC(=O)c1cc2cc(Br)ccc2oc1=O)c1ccc(O)cc1,n,n,n,n,14.7,n
CN(C)CCCN(C(=O)c1cc(-c2cccs2)nc2ccccc12)c1nc2ccc(F)cc2s1,n,x,x,x,x,x

# Source: PubChem (several laboratories)
